# Source: the supplement of paper PMC8975748
# Where a name gives a salt, the structure may show the parent alone.
# Tested on: Saccharomyces cerevisiae BY4741 SeMeCo community
# Experiment: z-score of subpopulation abundance vs DMSO median, subpopulation auxotrophic for LM; higher = larger share of this subpopulation than in DMSO controls
# Details: 10 µM; 24 h; SM minimal medium; subpopulation (auxotrophy): LM
# Protocol: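 Fluorescent four-plasmid SeMeCo (self-establishing metabolically cooperating S. cerevisiae BY4741 community; plasmids pH-mRuby2, pL-mWasabi, pU-eCFP, pM-TagRFP657) was grown 24 h in minimal SM medium with each Selleck FDA-approved drug at 10 µM in 384-well plates. Cells were fixed and imaged by high-content confocal microscopy. For each auxotrophic subpopulation (and the prototroph), a z-score gives the deviation from the DMSO vehicle-control population median.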
row,SMILES,z-score of subpopulation abundance
1,O=C1c2cccc3c2[C@H](CCC3)CN1[C@@H]1CN2CCC1CC2 [Palonosetron HCl],-0.39
2,CC(C(=O)O)c1ccc2c(c1)CC(=O)c1ccccc1S2 (stereo not given) [Zaltoprofen],-0.57
3,COc1ccc2cc(C(=O)O)ccc2c1 [6-Methoxy-2-naphthoic acid],-1.51
4,NC(=O)[C@@H]1CC[C@@H]2CN1C(=O)N2OS(=O)(=O)O [Avibactam sodium],0.78
5,C[C@]1(COc2ccc(N3CCC(Oc4ccc(OC(F)(F)F)cc4)CC3)cc2)Cn2cc([N+](=O)[O-])nc2O1 [Delamanid],0.45
6,O=C(Cn1cnnn1)N[C@@H]1C(=O)N2C(C(=O)O)=C(CSc3nncs3)CS[C@H]12 [Ceftezole sodium],0.18
7,CS(=O)(=O)Nc1ccc([N+](=O)[O-])cc1Oc1ccccc1 [Nimesulide],0.74
8,CC(=O)OCC(CCn1cnc2cnc(N)nc21)COC(C)=O [Famciclovir],-0.17
9,O=C(O)CCNC(=O)c1ccccc1 [Betamipron],-0.71
10,CC[C@H]1OC(=O)[C@H](C)[C@@H](O[C@H]2C[C@@](C)(OC)[C@@H](O)[C@H](C)O2)[C@H](C)[C@@H](O[C@@H]2O[C@H](C)C[C@H](N(C)C)[C@H]2O)[C@](C)(O)C[C@@H](C)CN(C)[C@H](C)[C@@H](O)[C@]1(C)O [Azithromycin Dihydrate],-0.45
11,CN1CCN(CCCN2c3ccccc3Sc3ccc(Cl)cc32)CC1 [Prochlorperazine dimaleate salt],0.75
12,CC[C@H]1OC(=O)[C@H](C)[C@@H](O[C@H]2C[C@@](C)(OC)[C@@H](O)[C@H](C)O2)[C@H](C)[C@@H](O[C@@H]2O[C@H](C)C[C@H](N(C)C)[C@H]2O)[C@](C)(O)C[C@@H](C)CN(C)[C@H](C)[C@@H](O)[C@]1(C)O [Azithromycin],0.27
13,OC(c1ccccc1)(c1ccccc1)C12CC[N+](CCOCc3ccccc3)(CC1)CC2 [Umeclidinium bromide],-0.42
14,N[C@@H]1CN(c2c(F)cc3c(=O)c(C(=O)O)cn([C@@H]4C[C@@H]4F)c3c2Cl)CC12CC2 [Sitafloxacin Hydrate],0.69
15,Cc1nc(Nc2ccc(F)cc2)nc(N2CCc3ccccc3C2C)c1C (stereo not given) [Revaprazan Hydrochloride],0.05
16,CC[N+](CC)(CC)CC [Tetraethylammonium bromide],0.41
17,CC(C)C(=O)c1c(C(C)C)nn2ccccc12 [Ibudilast],-0.43
18,C=CCCCCCCCCC(=O)[O-].C=CCCCCCCCCC(=O)[O-].[Zn+2] [Zinc Undecylenate],-2.11
19,CCCCOc1ccc(C(=O)CCN2CCCCC2)cc1 [Dyclonine HCl],0.14
20,O=C1C(=O)c2ccccc2C(O)=C1C1CCC(c2ccc(Cl)cc2)CC1 (stereo not given) [Atovaquone],1.39

row,SMILES,z-score of subpopulation abundance
1,CC1=CC[C@@](O)(C(C)C)CC1 [Terpinen-4-ol],-0.03
2,COc1cccc2c1C(=O)c1c(O)c3c(c(O)c1C2=O)C[C@@](O)(C(C)=O)C[C@@H]3O[C@H]1C[C@H](N)[C@H](O)[C@H](C)O1 [Daunorubicin HCl],-1.4
3,Nc1ccc(S(=O)(=O)Nc2nccs2)cc1 [Sulfathiazole],-0.24
4,CN[C@@H]1[C@@H](O)[C@@H](O[C@@H]2[C@@H](O)[C@H](O[C@H]3OC(CN)=CC[C@H]3N)[C@@H](N)C[C@H]2N)OC[C@]1(C)O [Sisomicin sulfate],1.22
5,COc1cccc(CCc2ccccc2OCC(CN(C)C)OC(=O)CCC(=O)O)c1 (stereo not given) [Sarpogrelate hydrochloride],-0.29
6,Clc1ccc(COC(Cn2ccnc2)c2ccc(Cl)cc2Cl)c(Cl)c1 (stereo not given) [Miconazole Nitrate],-3.18
7,O=C(c1ccccc1)c1ccc2n1CCC2C(=O)O (stereo not given) [Ketorolac],0.62
8,CC(C(=O)O)c1ccc2c(c1)Cc1cccnc1O2 (stereo not given) [Pranoprofen],-0.7
9,CC[C@H]1OC(=O)[C@H](C)[C@@H](O[C@H]2C[C@@](C)(OC)[C@@H](O)[C@H](C)O2)[C@H](C)[C@@H](O[C@@H]2O[C@H](C)C[C@H](N(C)C)[C@H]2O)[C@](C)(O)C[C@@H](C)C(=O)[C@H](C)[C@H]2OC(=O)O[C@@]21C [Erythromycin Cyclocarbonate],0.55
10,C[C@H]1COc2c(N3CCN(C)CC3)c(F)cc3c(=O)c(C(=O)O)cn1c23 [Levofloxacin hydrate],1.34
11,O=c1[nH]c2ccccc2n1CCN1CCN(c2cccc(C(F)(F)F)c2)CC1 [Flibanserin],-0.37
12,CCNC(=O)[C@@H]1CCCN1C(=O)[C@H](CCCNC(=N)N)NC(=O)[C@H](CC(C)C)NC(=O)[C@@H](CC(C)C)NC(=O)[C@H](Cc1ccc(O)cc1)NC(=O)[C@H](CO)NC(=O)[C@H](Cc1c[nH]c2ccccc12)NC(=O)[C@H](Cc1c[nH]cn1)NC(=O)[C@@H]1CCC(=O)N1 [Leuprolide Acetate],0.63
13,Cc1[nH]c(=O)c(C#N)cc1-c1ccncc1 [Milrinone],-0.5
14,C[C@@H](O)[C@H]1C(=O)N2C(C(=O)O)=C(S[C@@H]3CN[C@H](C(=O)Nc4cccc(C(=O)O)c4)C3)[C@H](C)[C@H]12 [Ertapenem sodium],-0.04
15,CCCC1CC(C(=O)NC(C(C)Cl)C2OC(SC)C(O)C(O)C2O)N(C)C1 (stereo not given) [Clindamycin alcoholate],1.04
16,C[C@]1(Cn2ccnn2)[C@H](C(=O)O)N2C(=O)C[C@H]2S1(=O)=O [Tazobactam],-0.39
17,CC1=C(C(=O)O)N2C(=O)[C@@H](NC(=O)[C@H](N)C3=CCC=CC3)[C@H]2SC1 [Cefradine],-0.58
18,CN1CCN(c2cc3c(cc2F)c(=O)c(C(=O)O)cn3-c2ccc(F)cc2)CC1 [Difloxacin hydrochloride],-0.31
19,CCCOc1ccc2[nH]c(NC(=O)OC)nc2c1 [Oxibendazole],0.57
20,CN1C2CCCC1CC(NC(=O)c1nn(C)c3ccccc13)C2 (stereo not given) [Granisetron],-0.49
